Screens (PubChem)
Rows were chosen to be rich in hits. Some 1.2% of all compounds tested hit in one or more screens of this group.
PfHsp40 yeast: rescue of yeast from PfHsp40 toxicity, primary screen, S. cerevisiae, ATP luminescence; AID 504582, 2011; 0.68% of 340,000 active; S. cerevisiae expressing PfHsp40, growth rescue; growth rescue, % at 12.5 µM; in the data active means growth rescue above about 28%, passing the limit was not always enough;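 further: yeast W303a lacking pdr1 and pdr3 grown in galactose medium; growth measured after three days at 30 °C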
Vc quorum ag: inducers of Vibrio cholerae quorum light production without autoinducers, primary screen, BH1578 luxS cqsA deficient, single point; V. cholerae BH1578 lux reporter, luminescence, 6 h; activation, % at 18.7 µM; 0.16% of 350,000 active; in the data active means activation mostly above about 9.7%, no sharp cut-off
Yp Topo-I inh: Yersinia pestis topoisomerase I inhibitors, primary screen, biochemical, cleavage product accumulation, plate reader, single point | activity, % at 10 µM | 0.064% of 360,000 active | AID 504884, 2011 | DNA topoisomerase I (Yersinia pestis CO92) | Y. pestis Topo-I cleavage product accumulation; in the data active means activity above about 50%, passing the limit was not always enough
BioA inh: M. tuberculosis BioA enzyme inhibitors, primary screen, biochemical, plate reader, single point, HTS. 7,8-diaminopelargonic acid synthase BioA (Mycobacterium tuberculosis). purified M. tuberculosis BioA enzyme. inhibition, % at 9.99 µM. 0.096% of 360,000 active. AID 602481, 2012; in the data active means inhibition above about 40%
TcdB GH inh: TcdB glycohydrolase inhibitors, primary screen, biochemical, single point, plate reader; TcdB glycohydrolase enzymatic assay; inhibition, % at 9.99 µM; 0.24% of 350,000 active; AID 652162, 2013; in the data active means inhibition above about 10%
DUSP3 inh: VHR1 phosphatase inhibitors, primary screen, biochemical, absorbance, uHTS; Dual specificity protein phosphatase 3 (Homo sapiens), P51452; recombinant VHR phosphatase, pNPP absorbance; inhibition, % at 13.3 µM; 0.52% of 290,000 active; AID 1654, 2009; in the data active means inhibition above about 50%
Target sequence (P51452 whole entry, looked up): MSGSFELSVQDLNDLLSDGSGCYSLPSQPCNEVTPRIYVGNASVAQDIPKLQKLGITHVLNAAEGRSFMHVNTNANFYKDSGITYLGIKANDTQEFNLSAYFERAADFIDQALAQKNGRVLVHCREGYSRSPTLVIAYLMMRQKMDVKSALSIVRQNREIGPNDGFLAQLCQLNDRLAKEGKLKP
* hit, by the source's call.

COc1ccc(CCNC(=O)C(=O)Nc2ccc3c(c2)OCCO3)cc1OC was read as PfHsp40 yeast 0, Yp Topo-I inh 1, TcdB GH inh 1 and DUSP3 inh 2.
O=C(c1ccccc1)N1C(=O)C(c2ccccc2)Oc2ccccc21 (stereo not drawn) was read as PfHsp40 yeast 234*, Vc quorum ag -1, Yp Topo-I inh 1, TcdB GH inh 1 and DUSP3 inh -14.
For O=C(C[C@H]1C[C@H]2c3cc(NC(=O)c4cccnc4)ccc3O[C@H]2[C@@H](CO)O1)NCC(F)(F)F the results were BioA inh 24 and TcdB GH inh -1.
`C[C@H](CO)N1C[C@H](C)[C@@H](CN(C)Cc2ccc(C(=O)Nc3ccccc3N)cc2)Oc2ccc(NS(=O)(=O)c3ccc(F)cc3)cc2CC1=O` gave BioA inh 0 and TcdB GH inh 1.
For c1ccc(-c2ccc(SCc3cccnc3)nn2)nc1 the results were PfHsp40 yeast 259*, Vc quorum ag -1, Yp Topo-I inh 5, TcdB GH inh 2 and DUSP3 inh 23.
O=C(Nc1ccncc1)c1ccc(-c2ccccc2)cc1 was read as PfHsp40 yeast 2, Vc quorum ag inactive, Yp Topo-I inh 9, TcdB GH inh 11* and DUSP3 inh 12.
Screening CCCC(=O)NC(c1ccc(OC)cc1)c1c(O)ccc2ccccc12 (stereo not drawn) returned PfHsp40 yeast -1, Vc quorum ag -7, Yp Topo-I inh 2, BioA inh -2, TcdB GH inh 0 and DUSP3 inh 13.
Screening O=C1C(Cl)=C(N2CCOCC2)C(=O)N1c1ccccc1Cl returned PfHsp40 yeast 0, Vc quorum ag inactive, Yp Topo-I inh -1, BioA inh -1, TcdB GH inh 1 and DUSP3 inh 3.
For CS/C(N)=N/C(=S)Nc1cccc(Cl)c1 the results were PfHsp40 yeast 4, Vc quorum ag 0, Yp Topo-I inh 2, TcdB GH inh 0 and DUSP3 inh 10.
`C=CCn1cccc(C(=O)Nc2ccc(N(C)C)cc2)c1=O` gave PfHsp40 yeast 0, Vc quorum ag inactive, Yp Topo-I inh -6, BioA inh 0, TcdB GH inh -6 and DUSP3 inh 56*.
Screening Cc1ccc(CC(=O)Nc2nccs2)cc1C returned PfHsp40 yeast 1, Vc quorum ag 0, Yp Topo-I inh -3, BioA inh -5, TcdB GH inh 0 and DUSP3 inh 58*.
Cc1cc(C)cc(N(C(=O)c2csnn2)C(C(=O)NC2CCCCC2)c2cccnc2)c1 (stereo not drawn) was read as PfHsp40 yeast -1, Vc quorum ag 0, Yp Topo-I inh 0, BioA inh -2, TcdB GH inh 1 and DUSP3 inh 53*.
For N#C/C(=C\c1cccc(O)c1)C(=O)N1CCCCC1 the results were PfHsp40 yeast -1, Vc quorum ag inactive, Yp Topo-I inh -3, BioA inh 3, TcdB GH inh 0 and DUSP3 inh 31.
For CCCCCCCCCC(=O)N[C@H](CN1CCOCC1)[C@H](O)c1ccccc1 the results were PfHsp40 yeast -1, Vc quorum ag inactive, Yp Topo-I inh 10, BioA inh 2 and TcdB GH inh 3.
Screening CC(=O)c1ccc(N2CCN(C(=O)C3(S(=O)(=O)c4ccc(Cl)cc4)CC3)CC2)cc1 returned PfHsp40 yeast 5, Vc quorum ag 1, Yp Topo-I inh 10, BioA inh 3 and DUSP3 inh 20.
`O=C(CSc1ncn[nH]1)Nc1ccc2c(c1)OCCO2` gave PfHsp40 yeast 1, Vc quorum ag inactive, Yp Topo-I inh 4, BioA inh -1 and DUSP3 inh 22.
O=C(/C=C/c1ccco1)Nc1ccccc1N1CCCCC1 was read as PfHsp40 yeast -1, Vc quorum ag 1, Yp Topo-I inh 11, TcdB GH inh 2 and DUSP3 inh 10.
c1ccc(Cc2nnc3n2N=C(c2ccccc2)CS3)cc1 was read as PfHsp40 yeast -1, Vc quorum ag 0, Yp Topo-I inh 14, TcdB GH inh 16* and DUSP3 inh -15.
Screening CC(=O)Nc1cccc2cc(O)ccc12 returned PfHsp40 yeast 1, Vc quorum ag -1, Yp Topo-I inh -8, BioA inh -3 and TcdB GH inh 22*.
Screening O/N=C/c1ccccc1OCc1ccc(Cl)cc1 returned PfHsp40 yeast 237*, Vc quorum ag 0, Yp Topo-I inh 14, BioA inh 0 and DUSP3 inh 8.
`CC(=O)c1ccccc1NC(=O)COc1ccc(N(C)S(=O)(=O)c2ccc(C)c(C)c2)cc1` gave PfHsp40 yeast 1, Vc quorum ag inactive, Yp Topo-I inh -1, BioA inh -1 and TcdB GH inh 0.
For COc1ccccc1N=Cc1c(C)[nH]n(-c2ccc(C)cc2C)c1=O the results were PfHsp40 yeast 58*, Vc quorum ag inactive, Yp Topo-I inh -3, TcdB GH inh 1 and DUSP3 inh 10.
Screening O=C(NC1CCN(Cc2ccccc2)CC1)c1ccc2c(c1)OCCCO2 returned PfHsp40 yeast -1, Vc quorum ag -1, Yp Topo-I inh 70*, TcdB GH inh -1 and DUSP3 inh 22.
`Cc1nc(NCCCn2ccnc2)c2oc3ccccc3c2n1` gave PfHsp40 yeast -1, Vc quorum ag -3, Yp Topo-I inh -1, BioA inh 10 and DUSP3 inh -8.
For CCCCNc1c(-c2ccc(SC(C)CC)cc2)nc2cnccn12 (stereo not drawn) the results were PfHsp40 yeast 860*, Vc quorum ag inactive, Yp Topo-I inh 25 and BioA inh -1.
Oc1ccc(Br)cc1-c1nc2cnccn2c1NC1CCCCC1 was read as PfHsp40 yeast 94*, Vc quorum ag inactive, Yp Topo-I inh 10, BioA inh 1, TcdB GH inh 2 and DUSP3 inh 15.
`Cc1cc(N2CCCC2=O)cc(C)c1S(=O)(=O)Nc1c(C)nn(C)c1C` gave PfHsp40 yeast 2, Vc quorum ag 0, Yp Topo-I inh -4, BioA inh 2, TcdB GH inh 42* and DUSP3 inh 8.
Screening Cc1c(O)ccc(NC(=O)/C=C/c2ccccc2)c1C returned PfHsp40 yeast 1, Vc quorum ag 1, Yp Topo-I inh 1, TcdB GH inh 17* and DUSP3 inh 15.
